Assay results published in PubChem BioAssay (Tox21).
Results filed as inconclusive are left out. Unmarked numbers belong to inactive results. Calls of active or inactive are those of the source. Calls follow the shape of the dose curve; as a rule, active = well fitted cell-killing curve with a large enough effect in the repeat runs; inconclusive = weak or mixed curves, or effect the other way; inactive = no such curve, though single readings can be large or run the other way.

test: qHTS assay to identify small molecule agonists of the farnesoid-X-receptor (FXR) signaling pathway - cell viability counter screen (AID 743218); settings: FXR-bla HEK293T viability, CellTiter-Glo luminescence, 16 h; series mostly up to 62.6 µM; viability change, negative = cytotoxic: at the top concentration; also: nearly all actives have a fitted effect of over 45% in size
Text: U.S. Tox21 Program National Center for Advancing Translational Sciences [NCATS] NIH Chemical Genomics Center [NCGC] U.S. Environmental Protection Agency [EPA] National Institutes of Environmental Health Sciences [NIEHS] National Toxicology Program [NTP] U.S. Food and Drug Administration [FDA] Tox21 Assay Overview: The farnesoid-X-receptor (FXR), a nuclear hormone receptor, is highly expressed in liver, intestine, kidney and adrenal cortex. Natural ligands of FXR are the bile acids (Cholic acid, Chenodeoxy cholic acid etc). FXR is an important regulator of diverse metabolic pathways, including the bile acid homeostasis, lipid and glucose metabolisms. FXR regulates the expression of target genes by binding either as a monomer or as a heterodimer with the retinoid X receptor (RXR). Numerous studies have reported that FXR exerts protective function during cholestasis, diabetes, liver regeneration, and cancer. To identify compounds that activate FXR signaling, GeneBLAzer FXR-UAS-bla HEK 293T cell line (Invitrogen, Carlsbad, CA) containing a beta-lactamase reporter gene under the control of a UAS response element was used to screen the Tox21 10K compound library. The cytotoxicity of the Tox21 compound library against the FXR-bla cell line was tested in parallel by measuring the cell viability using CellTiter-Glo assay in the same wells.
Tox21 Assay Protocol Summary: FXR-bla cells were dispensed at 5000 cells/5uL/well in 1536-well black wall/clear bottom plates using a Multidrop Combi (Thermo Fisher Scientific, Waltham, MA) dispenser. After the assay plates were incubated at 37 C and 5% CO2 for 5 h, 23 nL of compounds dissolved in DMSO, positive controls or DMSO only was transferred to the assay plate by a Pintool station (Kalypsys, San Diego, CA). The assay plates were incubated at 37C for 16 h. After 1 uL of LiveBLAzerTM B/G FRET substrate was added using a Bioraptr Flying Reagent Dispenser (FRD) workstation (Beckman Coulter, Indianapolis, IN), the plates were incubated at room temperature for 2 h, and fluorescence intensity was measured by an Envision plate reader (PerkinElmer, Shelton, CT). For cell viability readout that measures cytotoxicity, 4uL/well of CellTiter-Glo reagent was added into the assay plates using a Bioraptr FRD. After 30 min incubation at room temperature, the luminescence intensity in the plates was measured using a ViewLux plate reader (PerkinElmer).
% is scaled to controls: 0 for no effect and ±100 for the full control effect; potency is read from the fitted curve at half-maximal effect.

| SMILES | Potency | viability change, negative = cytotoxic |
| --- | --- | --- |
| NNc1nc(-c2ccc(N)cc2)cs1 | 6.92 µM (active) |  |
| CN1CCN(CCC(=O)N2c3ccccc3Sc3ccc(C(F)(F)F)cc32)CC1 | 21.1 µM (active) |  |
| CCCCCCCCOc1ccccc1C(=O)Nc1ccc(C(=O)OCC[N+](C)(CC)CC)cc1 |  | -29.6% |
| On1ccccc1=S | 0.385 µM (active) |  |
| CCCCCCCCCCC=O |  | -3.77% [at 81.1 µM] |
| CC(=O)N1CCN(c2ccc(OC[C@H]3CO[C@](Cn4ccnc4)(c4ccc(Cl)cc4Cl)O3)cc2)CC1 | 49 µM (active) |  |
| Nc1c2ccccc2nc2ccccc12 |  | -19.5% |
| CC(C)OC(=O)c1cc2c(OCC(O)CNC(C)(C)C)cccc2[nH]1 (stereo not given) |  | -31.3% |
| Cc1cccc2c1cc1ccc3cccc4ccc2c1c34 |  | 1.73% [at 81.1 µM] |
| [Cl][Au]([Cl])[Cl] | 2.75 µM (active) |  |
| [O-][n+]1ccccc1SSc1cccc[n+]1[O-] | 0.326 µM (active) |  |
| CC1(C)CCC(C)(C)c2cc(C(=O)Nc3ccc(C(=O)O)cc3)ccc21 |  | 21.7% |
| CSc1ccc(C(=O)c2[nH]c(=O)[nH]c2C)cc1 |  | 0.354% |
| O=Cc1cc(O)ccc1Br |  | 6.95% [at 81.1 µM] |
| NC(=O)NS(=O)(=O)c1ccc(N)cc1 |  | 1.67% |
| Oc1cccc2cc3cccc(O)c3c(O)c12 |  | -6.47% [at 81.1 µM] |
| NNc1nc(-c2ccccc2)cs1 | 2.52 µM (active) |  |
| CCCCCCCC(=O)[O-].CCCCCCCC(=O)[O-].[Zn+2] |  | 2.3% |
| CN(C)c1ccc(SC#N)cc1 |  | -11% |
| Clc1ccc2n[nH]nc2c1 |  | 22.2% |

| SMILES | Potency | viability change, negative = cytotoxic |
| --- | --- | --- |
| CCCCCCCCCOC(=O)c1ccc(O)cc1 | 48.3 µM (active) |  |
| O=c1cc(-c2ccc(O)cc2)oc2cc(O)cc(O)c12 | inactive |  |
| O=[N+]([O-])c1cc(Cl)c(Cl)c(Cl)c1Cl |  | 0.0678% |
| CC1=NC(C)OC1C (stereo not given) |  | 12.6% |
| O=C(O)c1cc(O)c2c(c1)C(=O)c1cccc(O)c1C2=O |  | -2.3% [at 81.1 µM] |
| NC(=O)N1C(=O)C(C(=O)c2cc(Cl)cs2)c2cc(F)c(Cl)cc21 (stereo not given) | 3.89 µM (active) |  |
| CNC(=O)c1ccccc1 |  | -22.4% |
| NC(=O)CC[C@@H]1NC(=O)[C@H](Cc2ccccc2)NC(=O)[C@H](Cc2ccc(O)cc2)NC(=O)CCSSC[C@@H](C(=O)N2CCC[C@H]2C(=O)N[C@@H](CCCN=C(N)N)C(=O)NCC(N)=O)NC(=O)[C@H](CC(N)=O)NC1=O |  | -4.73% |
| CN(C)c1ccc(C2(c3ccc(N(C)C)cc3)OC(=O)c3cc(N(C)C)ccc32)cc1 |  | -7.92% |
| C[C@]12CCC(=O)C=C1CC[C@@H]1[C@@H]2[C@@H](O)C[C@@]2(C)[C@H]1CC[C@]2(O)C(=O)COC(=O)CCC(=O)O |  | 0.936% |
| O=C(Oc1ccccc1)c1ccccc1C(=O)Oc1ccccc1 |  | 22.7% |
| COc1ccc(C(=O)/C(Br)=C\C(=O)O)cc1 |  | -18.4% |
| CCCC(=O)OC[C@@H](OC(=O)CCC)[C@@H](OC(=O)CCC)[C@H](Cn1c2nc(=O)[nH]c(=O)c-2nc2cc(C)c(C)cc21)OC(=O)CCC |  | -9.84% |
| Nc1ccc2cc(S(=O)(=O)O)cc(O)c2c1N=Nc1ccccc1C(F)(F)F |  | 0.531% |
| CC(C)(C)c1ccc(C(=O)O)cc1 |  | 2.67% |
| C=C(C)C(=O)OCC[N+](C)(C)C |  | 24.6% |
| CCCCCCCCCCCCCCCC(=O)OC[C@H](O)[C@H]1OC(=O)C(O)=C1O | 38.9 µM (active) |  |
| CCCCCCCCCCCCCCCCCC[N+](C)(C)C | 24.6 µM (active) |  |
| NNC(=O)c1cccc(C(=O)NN)c1 |  | -3.88% |
| COc1cc(-c2nc(NC(=O)c3cc4cc(C)cc(C)c4n3CC(=O)O)sc2CCC2CCCCC2)c(OC)cc1Cl | 12.7 µM (active) |  |
